The record followed here is PubChem BioAssay AID1224904 (Broad Institute, 2016).

About 290 (0.78%) of roughly 37,000 compounds were called active. About 10% were inconclusive and are not listed.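 How the source made its calls: active means mean inhibition of at least 10% in the main channel, exceeding the control channel by a set limit; inconclusive means inhibition of 10% or more but channel gap under a set limit; inactive means mean inhibition below 10%.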 The sample as a whole holds a higher share of actives than the screen did.

The nature of the assay: inhibitors of DUX4-driven ZSCAN4 reporter expression, primary screen, 293T cells, Gaussia and Italica luciferase (AID 1224904).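 On activity change, negative = inhibition: 0% = median of neutral control wells and -100% = median of positive control wells.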 Conditions: 293T-iDUX4 ZSCAN4-Gaussia luciferase reporter, 24 h, stronger effect = lower value, concentration not given here; for Gaussia minus Italica difference: measured here: selective DUX4 reporter inhibition. (In general: Reporter assays use an easily measured gene product as a stand-in for the process of interest.)

Where [1] appears, read: measured here: Italica tet-on control reporter.

As to `C[C@@H]1CC=CC[C@H](c2ccc(F)cc2)NC(=O)[C@@H](Cc2ccccc2)N(C)C(=O)c2ccccc2O1` (mixture of isomers), the activity change, negative = inhibition is -2.82% (inactive) and the Gaussia minus Italica difference was -0.938%. For the same compound, the activity change, negative = inhibition under setting [1] came to -1.88%.

`CCCC#Cc1ccc([C@H]2[C@@H](CO)N3CCCCN(C(=O)c4ccc5c(c4)OCO5)C[C@@H]23)cc1`: the activity change, negative = inhibition was -4.6% (inactive) and the Gaussia minus Italica difference amounted to -8.43%. The activity change, negative = inhibition under setting [1] is 3.84%.

Turning to `CCCNC(=O)N(C)C[C@@H]1Oc2ncc(C#CCc3ccccc3)cc2C(=O)N([C@@H](C)CO)C[C@H]1C`, the activity change, negative = inhibition was 5.53% (inactive) and the Gaussia minus Italica difference is 1.6%. Also, the activity change, negative = inhibition under setting [1] is 3.94%.

Consider `O=C(C[C@@H]1CC[C@H]2[C@@H](COC[C@@H](O)CN2Cc2nccs2)O1)NCc1ccc(-c2ccccc2)cc1`, for which the activity change, negative = inhibition is -5.3% (inactive) and the Gaussia minus Italica difference was 6.63%. Moreover, the activity change, negative = inhibition under setting [1] is -11.9%.

As for `Cc1ccccc1S(=O)(=O)Nc1ccc2c(c1)C(=O)N(C)[C@@H]1CC[C@@H](CC(=O)O)O[C@@H]1CO2`, the activity change, negative = inhibition is -2.51% (inactive) and the Gaussia minus Italica difference was -1.73%. Moreover, under setting [1], the activity change, negative = inhibition is -0.782%.

Turning to `CC=Cc1ccc2n(c1=O)C[C@@H]1[C@@H](CO)[C@H](C(=O)NCCCN3CCOCC3)[C@H]2N1Cc1cocn1` (mixture of isomers), the activity change, negative = inhibition was -1.75% (inactive) and the Gaussia minus Italica difference is -6.07%. Also, the activity change, negative = inhibition under setting [1] came out at 4.32%.

In the case of `C[C@H](O)C#Cc1ccc([C@@H]2[C@H](CO)N3CCCCN(CC4CC4)C[C@@H]23)cc1`, the activity change, negative = inhibition is 4.25% (inactive) and the Gaussia minus Italica difference turned out to be -4.76%. For the same compound, the activity change, negative = inhibition under setting [1] is 9.01%.

Consider `CN(C)C(=O)c1cccc(-c2ccc3c(c2)[C@H]2[C@H](CCN2C(=O)c2cccnc2)[C@H](CO)N3)c1`, for which the activity change, negative = inhibition is -0.714% (inactive) and the Gaussia minus Italica difference is -0.793%. In addition, the activity change, negative = inhibition under setting [1] is 0.0796%.

In the case of `COc1ccccc1CN1CC[C@@H]2[C@@H](CO)Nc3ccc(C#Cc4ccccc4)cc3[C@@H]21`, the activity change, negative = inhibition was -0.512% (inactive) and the Gaussia minus Italica difference turned out to be -16.5%. Further, the activity change, negative = inhibition under setting [1] is 16%.

For `CCS(=O)(=O)N1CCC2(CC1)CN[C@H](CO)c1c2c2ccc(OC)cc2n1C`, the activity change, negative = inhibition was 14.5% (inactive) and the Gaussia minus Italica difference came to 3.59%. The activity change, negative = inhibition under setting [1] was 10.9%.

As for `CCCC(=O)Nc1ccc2c(c1)C(=O)N(C)[C@@H]1CC[C@H](CC(=O)NCCN3CCCCC3)O[C@@H]1CO2`, the activity change, negative = inhibition was -1.36% (inactive) and the Gaussia minus Italica difference was -6.6%. The activity change, negative = inhibition under setting [1] came out at 5.24%.

With `O=C(C[C@@H]1CC[C@@H]2[C@H](COC[C@H](O)CN2CC2CCOCC2)O1)NCC1CCCCC1`, the activity change, negative = inhibition is 3.21% (inactive) and the Gaussia minus Italica difference is -8.33%. For the same compound, under setting [1], the activity change, negative = inhibition amounted to 11.5%.

In the case of `Cc1ccccc1-c1ccc(C2[C@@H]3CN(C(=O)C4CCCCC4)C[C@H]2N3)cc1` (some centres not stated), the activity change, negative = inhibition is -6.47% (inactive) and the Gaussia minus Italica difference was determined as -6.12%. In addition, the activity change, negative = inhibition under setting [1] is -0.357%.

Turning to `CC(C)NC(=O)N1[C@H](CO)[C@@H]2c3ccccc3N(C(=O)Nc3cccc(Cl)c3)C[C@@H]21`, the activity change, negative = inhibition is 5.76% (inactive) and the Gaussia minus Italica difference is 3.13%. Moreover, the activity change, negative = inhibition under setting [1] was found to be 2.62%.

`CCC(=O)N1C[C@@H](O)COC[C@H]2O[C@H](CC(=O)NCC3CCCCC3)CC[C@@H]21`: the activity change, negative = inhibition is 1.84% (inactive) and the Gaussia minus Italica difference is 1.57%. Also, the activity change, negative = inhibition under setting [1] was 0.272%.

On to `O=C(C1CCCC1)N1CC2(C1)[C@H](c1ccccc1)[C@H](CO)N2CCC(F)(F)F`, for which the activity change, negative = inhibition was -0.604% (inactive) and the Gaussia minus Italica difference was -3.36%. The activity change, negative = inhibition under setting [1] was 2.75%.

Consider `O=C(C[C@@H]1CC[C@@H](NC(=O)Nc2ccc(F)cc2)[C@@H](CO)O1)NCCN1CCCC1`, for which the activity change, negative = inhibition is 3.27% (inactive) and the Gaussia minus Italica difference is 4.34%. In addition, the activity change, negative = inhibition under setting [1] was -1.07%.

For `COc1ccc(NC(=O)N(C)C[C@@H]2OCc3cn(nn3)CCCC(=O)N([C@H](C)CO)C[C@H]2C)c(OC)c1`, the activity change, negative = inhibition is -6.81% (inactive) and the Gaussia minus Italica difference was -11.6%. The activity change, negative = inhibition under setting [1] stood at 4.76%.

Consider `O=C(CN1CCOCC1)N1C[C@@H]2N[C@H](C1)C2c1ccc(-c2ccncc2)cc1` (some centres not stated), for which the activity change, negative = inhibition is 15.1% (inactive) and the Gaussia minus Italica difference came to -4.83%. The activity change, negative = inhibition under setting [1] is 19.9%.

As to `O=C(Nc1cccc(F)c1)N1CC(=O)N2[C@H](CO)[C@H](c3ccc(C#CC4CC4)cc3)[C@@H]2C1`, the activity change, negative = inhibition was 2.91% (inactive) and the Gaussia minus Italica difference came to 14.6%. Also, the activity change, negative = inhibition under setting [1] worked out at -11.7%.

As to `C/C=C/c1ccc([C@H]2[C@@H](CO)N(C(=O)CN(C)C)C23CN(C(=O)C2CCCC2)C3)cc1`, the activity change, negative = inhibition was -0.233% (inactive) and the Gaussia minus Italica difference is 6.47%. For the same compound, the activity change, negative = inhibition under setting [1] stood at -6.7%.

`COCC(=O)N(C[C@H]1N[C@H](CO)[C@H]1c1ccc(C2=CCCCC2)cc1)C(C)C`: the activity change, negative = inhibition is 2.12% (inactive) and the Gaussia minus Italica difference was -1.6%. Further, the activity change, negative = inhibition under setting [1] is 3.71%.

With `CN1C(=O)c2cc(NC(=O)c3ccc(F)c(F)c3)ccc2OC[C@H]2O[C@@H](CC(=O)N3CCCCC3)CC[C@H]21`, the activity change, negative = inhibition is -2.75% (inactive) and the Gaussia minus Italica difference is -0.906%. Moreover, under setting [1], the activity change, negative = inhibition was found to be -1.85%.

For `CCN(C[C@@H]1[C@H](c2ccccc2)[C@@H](CO)N1CC1CC1)C(=O)c1ccccn1`, the activity change, negative = inhibition was -3.34% (inactive) and the Gaussia minus Italica difference was -1.49%. Also, under setting [1], the activity change, negative = inhibition stood at -1.85%.

For `COc1cccc(C(=O)Nc2ccc3c(c2)C(=O)N(C)[C@H]2CC[C@@H](CC(=O)N[C@H](C)c4ccccc4)O[C@H]2CO3)c1`, the activity change, negative = inhibition was -1.13% (inactive) and the Gaussia minus Italica difference turned out to be -1.51%. Further, the activity change, negative = inhibition under setting [1] was 0.375%.

Consider `COc1ccccc1C#Cc1ccc([C@@H]2[C@@H](CO)N3CCCCN(S(C)(=O)=O)C[C@@H]23)cc1`, for which the activity change, negative = inhibition is -1.08% (inactive) and the Gaussia minus Italica difference is -6.73%. Moreover, the activity change, negative = inhibition under setting [1] is 5.65%.

Take `CCCN1C[C@@H](C)[C@H](OC)CN(C)C(=O)c2ccc(NC(=O)C3CCOCC3)cc2OC[C@@H]1C`: the activity change, negative = inhibition is 2.85% (inactive) and the Gaussia minus Italica difference is -3.36%. In addition, under setting [1], the activity change, negative = inhibition is 6.21%.

With `CCCNC(=O)N1C[C@@H](O)COC[C@H]2O[C@@H](CC(=O)NCCCN3CCOCC3)CC[C@@H]21`, the activity change, negative = inhibition is -2.3% (inactive) and the Gaussia minus Italica difference was determined as -7.76%. Besides, the activity change, negative = inhibition under setting [1] came to 5.46%.
